Only some compounds are listed: those with a hit (about 1.1% of all), similar ones and a draw of the others.
HTR5A ag: HTR5A agonism, opioid heterodimer counter-screen. P47898. HTR5A agonist assay, luminescence, cell-based. activation, % at 9.3 µM. 340,000 compounds, 0.61% hits; in the data active = activation mostly above about 9.5%, no sharp cut-off; inactive = mostly below about 7.6%;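 also: 0% = cells with vehicle only and 100% = reference agonist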
MOR-DOR ag: OPRM1-OPRD1 heterodimerization agonism. P35372+P41143. cells, luminescence. activation, % at 9.3 µM. 340,000 compounds, 0.3% hits. AID 504326;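 also: 0% = vehicle-treated cells and 100% = reference agonist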
Target sequence (P35372 whole entry, looked up): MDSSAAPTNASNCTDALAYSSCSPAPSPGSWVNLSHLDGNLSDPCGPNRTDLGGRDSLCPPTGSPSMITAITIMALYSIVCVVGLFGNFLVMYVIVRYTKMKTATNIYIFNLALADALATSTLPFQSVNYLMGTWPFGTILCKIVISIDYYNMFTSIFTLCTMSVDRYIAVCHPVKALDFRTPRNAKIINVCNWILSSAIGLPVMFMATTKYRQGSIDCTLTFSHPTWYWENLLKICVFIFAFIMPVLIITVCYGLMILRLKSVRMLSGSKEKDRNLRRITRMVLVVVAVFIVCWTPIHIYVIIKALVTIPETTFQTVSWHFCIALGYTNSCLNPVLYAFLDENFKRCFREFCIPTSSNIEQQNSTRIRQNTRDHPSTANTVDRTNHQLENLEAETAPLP
Target sequence (P41143 whole entry, looked up): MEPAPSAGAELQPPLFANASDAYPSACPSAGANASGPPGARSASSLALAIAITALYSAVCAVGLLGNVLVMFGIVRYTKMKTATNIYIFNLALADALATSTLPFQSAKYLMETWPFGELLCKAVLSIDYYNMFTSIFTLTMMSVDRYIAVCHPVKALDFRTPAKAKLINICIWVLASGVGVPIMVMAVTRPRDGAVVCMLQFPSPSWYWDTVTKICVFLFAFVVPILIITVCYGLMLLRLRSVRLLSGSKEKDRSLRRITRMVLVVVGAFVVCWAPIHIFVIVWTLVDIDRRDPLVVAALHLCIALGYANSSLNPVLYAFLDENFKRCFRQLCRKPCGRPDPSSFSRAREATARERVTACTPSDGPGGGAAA
HTR5A inv ag: counter-screen for OPRM1-OPRD1 inverse agonists: human HTR5A inverse agonism. P47898. HTR5A cell line, luminescence. inhibition, % at 9.3 µM. 340,000 compounds, 0.083% hits. AID 504634; in the data active = inhibition mostly above about 23%, no sharp cut-off; inactive = mostly below about 18%;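 also: 0% = cells with DMSO and 100% = no-cell wells with DMSO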
OPRM1-OPRD1 inv: inverse agonist of human OPRM1-OPRD1 heterodimerization; 340,000 compounds, 0.21% hits; AID 504357; cell-based MOR-DOR heterodimer luminescence, inverse agonism; inhibition, % at 9.3 µM; P35372+P41143; in the data active = inhibition above about 22%, passing the limit was not always enough;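 also: 0% = cells with DMSO and 100% = wells without cells with DMSO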
OPRM1-D1 ag cf: OPRM1-OPRD1 heterodimer agonism, confirmation; shares compounds with MOR-DOR ag; cells, MOR-DOR heterodimerization, luminescence complementation; activation, % at 9.3 µM; 830 compounds, 45% hits; AID 504904;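 also: 0% = vehicle-treated cells and 100% = reference agonist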
HTR5A ag ctr2: counter-screen for OPRM1-OPRD1 agonists: human HTR5A agonism | shares compounds with MOR-DOR ag | HTR5A agonist counterscreen, cell luminescence | activation, % at 9.3 µM | 830 compounds, 8% hits | AID 504905; in the data active = activation above about 17%;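 also: 0% = vehicle-treated cells and 100% = reference agonist response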
* = called active by the depositor; i = inactive; · = no result given. Rule as the data show it, unless noted: active = activation above about 18%; inactive = the rest.

SMILES	HTR5A ag	MOR-DOR ag	HTR5A inv ag	OPRM1-OPRD1 inv	OPRM1-D1 ag cf	HTR5A ag ctr2
COc1ccc(CN2CCC(n3nccc3NC(=O)CCc3ccccc3)CC2)c(C)c1C	-1	23*	-2	-117	4	-2
COC(=O)CSc1nnc(-c2sc3cc(OC)ccc3c2Cl)n1C	-3	19*	-10	-85	1	3
COC(=O)C1=C(C)N(CCCC(=O)O)C(=O)NC1c1ccccc1OS(=O)(=O)c1ccccc1[N+](=O)[O-] (stereo unspecified)	-2	51*	6	-296	47*	5
CCOc1cc(C(=O)CSc2nnc(CNc3ccc(Cl)cc3)o2)ccc1NC(=O)CC	30*	65*	-53	-370	77*	25*
CC(=O)C1=C(c2ccc(Br)cc2)C(=O)c2ccccc2C1=O	11	33*	-28	-178	26*	11
COc1ccc(C2Nc3ccccc3C(=O)N2c2ccccc2)cc1CSc1ccccn1 (stereo unspecified)	0	27*	-3	-139	28*	-2
CCN(CCCNC(=O)C1CCCN(S(=O)(=O)CC)C1)c1cccc(C)c1 (stereo unspecified)	-3	3	-19	-16	·	·
C=CC[C@@H](CC(=O)N(CCO)Cc1ccccc1)C(=O)N[C@@H](COC(=O)[C@H](CC=C)CC(=O)OC(C)(C)C)Cc1c[nH]c2ccccc12	4	26*	12	-149	17	4
O=C(CCCN1C(=O)/C(=C/c2ccccc2OC(F)F)SC1=S)Nc1cccnc1	1	17	-4	-92	·	·
Cc1ccc(S(=O)(=O)N(C)Cc2ccc(C(=O)NN=C(CC(C)C)CC(C)C)cc2)cc1	1	12	-2	-70	·	·
O=C(Nc1cccc(NC(=O)c2cccc([N+](=O)[O-])c2)n1)c1cccc([N+](=O)[O-])c1	-3	24*	11	-116	18*	3
Cc1cc(/C=C2/C(=O)NN(c3ccccc3)C2=O)c(C)n1-c1cccc(O)c1	1	20*	-1	-143	-1	-3
CCOc1ccc(NC(=O)CN(C)C(=O)c2ccccc2OCCOc2ccccc2)cc1OCC	3	-3	-7	11	·	·
O=C(NNc1ccc([N+](=O)[O-])cc1)Nc1ccccc1	-2	-2	-8	8	·	·
C=C(C)COc1ccc(-c2n[nH]c(C)c2-c2ccc(OC)cc2)c(O)c1	8	30*	-16	-176	-2	-2
Oc1ccc(-c2csc(Nc3ncccn3)n2)cc1	6	23*	-18	-110	-2	-3
Cc1ccc(C(=O)COC(=O)C(C)N2C(=O)C3C4CCC(C4)C3C2=O)cc1C (stereo unspecified)	-1	-2	8	14	·	·
CC(=O)NNC(=S)NC(=O)C(c1ccccc1)c1ccccc1	-8	-4	20	20	·	·
Cc1cc(N)nc2nc(C(F)(F)F)nn12	7	-1	-17	3	·	·
Cc1ccccc1-n1c(=O)c2ccccc2n(CC(=O)NCc2ccco2)c1=O	1	-1	11	7	·	·
CCOc1ccc(/C(O)=C2/C(=O)C(=O)N(CCCN3CCOCC3)C2c2ccc(C)cc2)cc1C (stereo unspecified)	4	-2	-12	12	·	·
CCCCC(C(=O)NC1CCCC1)N(C(=O)c1snc(C(N)=O)c1N)c1ccc(F)cc1 (stereo unspecified)	3	5	-28	-25	·	·
C/C(Nc1ccc(Cl)cc1)=C1/CCOC1=O	3	1	-13	-5	·	·
COc1ccc(/C=C/C(=O)Nc2ccccc2C(=O)NCC(c2ccc(OC)cc2)N(C)C)cc1 (stereo unspecified)	6	22*	-15	-117	-1	-1
C=CCN1C(=O)c2oc3ccccc3c(=O)c2C1c1ccc(O)c(OC)c1 (stereo unspecified)	2	-2	-6	9	·	·
SMILES	HTR5A ag	MOR-DOR ag	HTR5A inv ag	OPRM1-OPRD1 inv	OPRM1-D1 ag cf	HTR5A ag ctr2
CN(C)C(CNC(=O)C1CCN(C(=O)/C=C/c2ccccc2)CC1)c1ccccc1 (stereo unspecified)	0	20*	15	-165	18	2
CCOc1cc(CN2CCN(c3cccc(C(F)(F)F)c3)CC2)ccc1OC	6	3	-17	-15	·	·
N#Cc1c(C(F)(F)F)cc(-c2ccccc2)[nH]c1=O	0	-1	1	8	·	·
O=C(CCC(=O)c1cccs1)OCC(=O)c1ccc(F)cc1	-4	-3	15	14	·	·
COc1ccc(C(CNc2nc(-c3cccnc3)nc3ccccc23)N(C)C)cc1 (stereo unspecified)	0	160*	1	i	3	-5
O=C(O)c1cccc(NC2=C(Cl)C(=O)c3ccccc3C2=O)c1	-1	22*	3	-143	8	3
Cc1ccc(N(CC(=O)NCc2ccccc2)C(=O)CCC(=O)Nc2ccccn2)cc1	-3	-1	8	5	·	·
CCOC(=O)C1(CCOc2ccccc2)CCN(Cc2cccn2-c2cccnc2)CC1	-2	224*	5	i	240*	1
Nc1ccc(C(=O)N2CCN(S(=O)(=O)c3ccc4c(c3)OCCCO4)CC2)cc1[N+](=O)[O-]	-3	-1	7	5	·	·
CN(C)CCCN(C(=O)c1ccc(S(=O)(=O)N2CCc3ccccc3C2)cc1)c1nc2c(F)cccc2s1	-4	107*	11	-351	-1	-2
CCCCNc1nc2c(S(=O)(=O)c3ccccc3)nnn2c2ccccc12	0	1	-29	-3	·	·
COc1ccc(NC(=O)c2[nH]c(C)c(C(C)=O)c2C)cc1	12*	2	2	-9	·	·
Cc1cc(S(=O)(=O)N2CCCC(N(C)CCc3ccccn3)C2)c(C)cc1Cl (stereo unspecified)	-2	2	7	-9	·	·
COC(=O)c1ccc(NC(=O)CSc2ccc(-c3ccccn3)nn2)cc1	-1	-1	3	8	·	·
COc1ccc(C(CNC(=O)CCOc2ccccc2)N(C)C)cc1 (stereo unspecified)	-4	32*	7	-160	361*	3
CC(C)C1CC(CCNCc2ccc(N(C)C)cc2)(c2ccccc2)CCO1 (stereo unspecified)	7	21*	-20	-113	25*	-1
CC(=O)C1=C(O)C(=O)N(Cc2cccnc2)C1c1ccccc1 (stereo unspecified)	-8	0	-24	3	·	·
COc1ccccc1CN(Cc1nc2ccccc2c(=O)[nH]1)S(=O)(=O)c1ccc2ccccc2c1	-2	20*	5	-120	-1	0
CCCOc1ccc(C(=O)Nc2ccc(N3CCN(C(=O)c4ccco4)CC3)cc2)cc1	0	23*	3	-119	1	-6
C#CCOCCOCCOCCNc1nc(N2CCN(C(=O)CCCCCCCCCCNC(=O)[C@H](CO)n3cc(CCCSC)nn3)CC2)nc(N2CCN(C(=O)CCCCCCCCCCNC(=O)[C@H](CO)n3cc(CCCSC)nn3)CC2)n1	1	-4	-3	24	·	·
Cc1ccc(NC(=O)COC(=O)CCc2c(C)nc3ncnn3c2C)cc1C	-2	-4	8	20	·	·
O=C(CN1CCC(NC(=O)c2ccccc2Cl)CC1)NCc1ccco1	-2	-1	4	7	·	·

Bioassay records: PubChem, The Scripps Research Institute Molecular Screening Center
